Data on twelve molecules can be found in PubChem BioAssay (NCI).

This is part of a sample that, as a whole, favours compounds with a hit. Of some 83,000 tested, about 20% had one in any assay.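 In brief: 96-well plates, 48 h treatment, single concentration, percent growth endpoint.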 Active and inactive are the calls of the source. Rule for the calls: active = growth percent below 10; inactive = the rest.

This assay relates to SK-OV-3 ovarian. Kind of assay: NCI-60 one-dose screen, 48 h (100 = growth as untreated, 0 = no growth, -100 = all killed). Particulars: 10 µM unless noted.
For the molecule `COC(=O)[C@]12CC[C@@H](C)[C@H](C)[C@@H]1C1=CC[C@@H]3[C@@]4(C)C(C=O)=C[C@@](C)(COC(=O)c5ccco5)[C@@H]4C(=O)C[C@@]3(C)[C@]1(C)CC2`, the growth is 33.7% (inactive).
As for `COc1cccc(C(=O)NCCNc2cc(-c3cn(-c4ccccc4)nc3-c3cccc(OC)c3)ccn2)c1`, the figure is 54.6% (inactive); as for `O=C(O)C1CCC(=O)N1C(=O)OCc1ccccc1` (configuration not stated), 109% (inactive); as for `Cc1cc(NCc2cc(Nc3ccnc4cc(Cl)ccc34)ccc2F)nc(N2CCCC2)n1`, 51.1% (inactive).
As for `COC(=O)[C@]12CC[C@@H](C)[C@H](C)[C@@H]1C1=CC[C@@H]3[C@@]4(C)C(C=O)=C[C@@](C)(COC(=O)c5ccco5)C4=CC[C@@]3(C)[C@]1(C)CC2`, the figure is 27.8% (inactive); as for `CC(CCc1ccc(Cl)c(Cl)c1)NCc1ccc(C(C)(C)C)cc1` (configuration not stated), 93.6% (inactive).
With `Cc1ccc2nc3ccccc3c(NCc3ccccc3)c2c1` the figure was 64.3% (inactive); with `COc1cc(-c2nc(N3CCN(C)CC3)c3ccccc3n2)cc(OC)c1OC`, 68.4% (inactive); with `CCn1c(C)nc2cc(C(N)=O)ccc21`, 105% (inactive).
`CN(C)CC1C(=O)O[C@H]2[C@H]1CC/C(COC(=O)c1cc3ccccc3[nH]1)=C\CC[C@@]1(C)O[C@@H]21` (some centres not stated): the growth is 65.1% (inactive).
In the case of `CN1CCN(CCCOc2ccc3nc(Nc4ccc(F)c(F)c4)ccc3c2)CC1`, the growth was 49.6% (inactive).
With `COc1cccc(-c2nn(-c3ccccc3)cc2-c2ccnc(NCCCNC(=O)c3cccc(C(F)(F)F)c3)c2)c1` the figure was 28.3% (inactive).
